Results on eight molecules are retold here after PubChem BioAssay (NCI).

Among the test systems are NCI-H226 lung; NCI-H322M lung; HOP-62 NSCLC; NCI-H460 lung; HOP-92 NSCLC; NCI-H522 lung; A549/ATCC NSCLC; 786-0 renal; COLO 205 colon; DU-145 prostate; K-562 leukemia; MALME-3M melanoma; MDA-MB-231 breast; RXF 393 renal; SF-268 CNS; SF-295 CNS; SF-539 CNS; UACC-257 melanoma; M14 melanoma.
What all share (assay): NCI-60 one-dose screen, 48 h (100 = growth as untreated, 0 = no growth, -100 = all killed)
Holding throughout (settings): 10 µM unless noted

Compounds without any hit were thinned out: in the full panel of roughly 83,000, 20% have a hit.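 How to read the values: 0–100, growth inhibition (40 = 60% inhibited); 0, no net growth; -100 to 0, cell death (-40 = 40% of starting cells died; -100 = all dead).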 A number with no mark means an inactive call. Active and inactive are the calls of the source. Rule for the calls: active = growth percent below 10; inactive = the rest.

Take `CN(C)CC1C(=O)O[C@H]2[C@H]1CC/C(COC(=O)NCc1ccc(Cn3c(=O)sn(CCCI)c3=O)cc1)=C\CC[C@@]1(C)O[C@@H]21` (stereo not given in full): the growth is -27.4% (active) with NCI-H226 lung; 95.1% in the test with NCI-H322M lung; 83.8% with HOP-62 NSCLC; 100% with NCI-H460 lung; -87.2% (active) in the test with HOP-92 NSCLC; -84.3% (active) with NCI-H522 lung. For the same molecule, the growth is 101% with A549/ATCC NSCLC; -73.2% (active) in the test with 786-0 renal; -63% (active) with COLO 205 colon; -69.8% (active) with DU-145 prostate; -0.241% (active) with K-562 leukemia; -75.6% (active) in the test with MALME-3M melanoma. For the same molecule, the growth was 60.4% in the test with MDA-MB-231 breast; -87% (active) in the test on RXF 393 renal; 57.7% in the test on SF-268 CNS; 96.8% in the test on SF-295 CNS; 24.4% in the test on SF-539 CNS; -39.8% (active) in the test on UACC-257 melanoma. In addition, the growth with M14 melanoma is -56.7% (active).
Turning to `OC1CSSC1Cn1cnc2c(Nc3ccc(F)c(Cl)c3)ncnc21` (stereo not given), the growth is 87.9% in the test on NCI-H226 lung; 74.1% with NCI-H322M lung; 93.2% in the test with HOP-62 NSCLC; 68.4% in the test with NCI-H460 lung; 69.2% in the test on NCI-H522 lung; 77.5% in the test on A549/ATCC NSCLC. Also, the growth is 108% in the test on 786-0 renal; 85.8% with DU-145 prostate; 32.5% in the test with K-562 leukemia; 65.1% in the test with MALME-3M melanoma; 84.6% with MDA-MB-231 breast; 114% with RXF 393 renal. The growth with SF-268 CNS was 81.8%; in the test on SF-295 CNS it was 106%; in the test on SF-539 CNS it was 93.2%; in the test on UACC-257 melanoma, 82%; in the test on M14 melanoma, -65.9% (active).
Turning to `Cc1ccc(-c2nnc(SCc3nc(N)nc(Nc4ccccc4F)n3)n2-c2ccccc2)cc1`, the growth was 80.4% in the test on NCI-H226 lung; 93.5% with NCI-H322M lung; 94.6% in the test with HOP-62 NSCLC; 95.8% with NCI-H460 lung; 67.3% in the test on HOP-92 NSCLC; 81.5% with NCI-H522 lung. For the same molecule, the growth with A549/ATCC NSCLC is 88.7%; with 786-0 renal, 95.7%; with COLO 205 colon it was 101%; with DU-145 prostate it was 102%; in the test on K-562 leukemia, 89.9%; in the test on MALME-3M melanoma it was 117%. Further, the growth in the test with MDA-MB-231 breast was 91.9%; in the test with RXF 393 renal, 80.7%; with SF-268 CNS it was 97.3%; in the test with SF-295 CNS, 94.3%; in the test with SF-539 CNS it was 97%; in the test on UACC-257 melanoma it was 99.3%. Also, the growth in the test on M14 melanoma is 103%.
In the case of `Nc1nc(N)c2c(n1)NC(c1cccc(Nc3ccnc4cc(C(F)(F)F)ccc34)c1)CC(c1ccc(Cl)cc1)=N2` (stereo not given), the growth in the test with NCI-H226 lung is 82.7%; in the test with NCI-H322M lung, 89.3%; in the test with HOP-62 NSCLC, 52%; in the test on NCI-H460 lung, 20.4%; in the test on HOP-92 NSCLC, 34.5%; in the test with NCI-H522 lung, 32.6%. The growth was 40.8% in the test on A549/ATCC NSCLC; 68.9% with 786-0 renal; 29.5% with COLO 205 colon; 69.5% with DU-145 prostate; 10.5% with K-562 leukemia; 50.8% in the test on MALME-3M melanoma. Also, the growth was 54.4% with MDA-MB-231 breast; 37.6% in the test on RXF 393 renal; 55.2% with SF-268 CNS; 48.4% in the test with SF-295 CNS; 80.8% in the test with SF-539 CNS; 87.3% in the test with UACC-257 melanoma. In the test with M14 melanoma, the growth is 29.7%.
Take `Nc1nc(Nc2ccc([N+](=O)[O-])cc2O)nc(C(Cl)(Cl)Cl)n1`: the growth with NCI-H226 lung is 90.2%; with NCI-H322M lung it was 96.9%; in the test with HOP-62 NSCLC, 80%; with NCI-H460 lung, 90.2%; in the test with HOP-92 NSCLC, 49.4%; in the test with NCI-H522 lung it was 10.9%. The growth is 82.4% in the test with A549/ATCC NSCLC; 97.1% with 786-0 renal; 107% in the test with COLO 205 colon; 97.3% in the test with DU-145 prostate; 28.7% in the test with K-562 leukemia; 84.9% in the test with MALME-3M melanoma. Further, the growth in the test on MDA-MB-231 breast was 86.9%; in the test with RXF 393 renal it was 76.1%; in the test on SF-268 CNS, 64.4%; with SF-295 CNS, 93.2%; with SF-539 CNS, 58%; in the test with UACC-257 melanoma, 85.7%. In the test with M14 melanoma, the growth is 74.6%.
With `N=C(N)c1ccc(-c2ccc(-c3ccc(Cl)cc3Cl)s2)nc1`, the growth in the test on NCI-H226 lung is 91.7%; with NCI-H322M lung, 60.9%; in the test with HOP-62 NSCLC, 90.7%; in the test with NCI-H460 lung it was -60.1% (active); in the test on HOP-92 NSCLC it was 84.2%; in the test with NCI-H522 lung, 29%. Besides, the growth with A549/ATCC NSCLC was 33.1%; in the test with 786-0 renal it was 85.4%; in the test on COLO 205 colon, -27.1% (active); in the test on DU-145 prostate, 28.7%; in the test with K-562 leukemia, -1.71% (active); in the test with MALME-3M melanoma, 100%. For the same molecule, the growth in the test with MDA-MB-231 breast is 74.3%; in the test with RXF 393 renal, 79.8%; in the test on SF-268 CNS it was 89.8%; in the test with SF-295 CNS, 58.4%; in the test on SF-539 CNS, 83.5%; in the test on UACC-257 melanoma, 101%. Besides, the growth with M14 melanoma is 74.7%.
Take `CN1C(=O)N(C)C2C1NN=c1s/c(=C\c3ccccc3F)c(=O)n12` (stereo not given): the growth with NCI-H226 lung was 57.8%; in the test on NCI-H322M lung, 37.3%; with HOP-62 NSCLC it was 32.9%; with NCI-H460 lung, 3.14% (active); in the test on HOP-92 NSCLC it was 76.8%; in the test on NCI-H522 lung, -8.56% (active). In addition, the growth in the test with A549/ATCC NSCLC was 21%; in the test on 786-0 renal, 36%; with COLO 205 colon, 8.94% (active); with DU-145 prostate, 15.9%; in the test on K-562 leukemia, 9.52% (active); with MALME-3M melanoma, 44.9%. Moreover, the growth was 13.2% with MDA-MB-231 breast; -6.27% (active) in the test with RXF 393 renal; 65.5% in the test with SF-268 CNS; 14.6% in the test with SF-295 CNS; -23.8% (active) in the test on SF-539 CNS; 54.5% in the test with UACC-257 melanoma. Moreover, in the test with M14 melanoma, the growth is 9.53% (active).
For the molecule `C#CCOc1cc(/C=N/Nc2nc(-c3ccc(OC)cc3)cs2)ccc1O`, the growth in the test on NCI-H226 lung is 89.6%; in the test with NCI-H322M lung, 92.4%; in the test on HOP-62 NSCLC, 97%; with NCI-H460 lung, 88.4%; with HOP-92 NSCLC it was 86.3%; in the test on NCI-H522 lung, 76.1%. In addition, the growth with A549/ATCC NSCLC is 74.2%; with 786-0 renal it was 92.6%; in the test on COLO 205 colon it was 103%; in the test on DU-145 prostate, 95.7%; in the test on K-562 leukemia, 59.1%; in the test with MALME-3M melanoma it was 86.1%. Further, the growth in the test with MDA-MB-231 breast was 96.5%; in the test on RXF 393 renal, 107%; in the test on SF-268 CNS it was 94.3%; in the test on SF-295 CNS, 84.1%; in the test on SF-539 CNS it was 93%; with UACC-257 melanoma, 93.2%. Besides, in the test on M14 melanoma, the growth was 94.2%.
